Source: PubChem (several laboratories)
Peg3 promoter: Peg3 promoter activity inhibition | HeLa PEG-Prom luciferase reporter, luminescence, overnight | inhibition, % at 20 µM | 360,000 compounds, 1.7% hits;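 active = inhibition of at least 50% at 20 µM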
HIF-2a inh: inhibitors of HIF-2a; inhibition, % at 18.8 µM; 360,000 compounds, 0.72% hits; 786-0 RCC cells HIF-2a reporter, luciferase luminescence, overnight;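 active = inhibition of the luminescence signal of 40% or more relative to plate controls, in a single-dose primary screen at 18.75 µM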
Shn3 3UTR inh: reduces Shn3 3'UTR luciferase signal in osteoblasts; Clone20 osteoblast Shn3 3'UTR firefly luciferase, 24 h; inhibition, % at 12.5 µM; 360,000 compounds, 0.52% hits;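 active = mean inhibition of at least 75% with every replicate also reaching 75%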
MITF TRPM1 inh: MITF TRPM1 promoter inhibition in SK-MEL-5 cells | SK-MEL-5 TRPM1 promoter luciferase, 24 h | inhibition, % at 12.5 µM | 330,000 compounds, 0.83% hits | AID 488899;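 active = mean inhibition across replicates of 60% or more, whatever share of single replicates reaches that level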
KKLEB tox: reduces viability of KKLEB cystic fibrosis airway cells. activity change (cytotoxicity), % at 5 µM. 360,000 compounds, 0.36% hits. KKLEB CF airway cells viability, ATPlite luminescence, overnight; stronger effect = lower value; cells stimulated with P. aeruginosa culture filtrate;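 active = corrected activity change at or below -50% at 5 µM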
CF NFkB inh: blocks PAF-induced NF-kB reporter in cystic fibrosis cells | inhibition, % at 5 µM | 360,000 compounds, 0.86% hits | AID 588850 | KKLEB NF-kB-GFP reporter, GFP fluorescence overnight;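 active = at least 50% inhibition at 5 µM, scaled per plate between neutral and stimulator controls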;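 note: PAF is a Pseudomonas aeruginosa culture filtrate used as stimulus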
Mdm2-MdmX confirm: confirmation of inhibitors of human Mdm2/MdmX interaction, set 2 | AID 504601 | SaOS-2 split-luciferase Mdm2/MdmX complementation, luminescence | inhibition, % at 8 µM | shares compounds with HIF-2a inh | 740 compounds, 99% hits;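 active = mean inhibition of the luminescence signal across two replicates at or above 26 percent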
HIF-2a inh conf: confirmation of HIF-2a inhibitors; 1,800 compounds, 56% hits; shares compounds with HIF-2a inh; inhibition, % at 18.8 µM; 786-0 RCC cells, HIF-2a luciferase reporter luminescence, overnight;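 active = mean inhibition across four replicates of at least 40 percent at the single tested concentration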
HIF-1a cs: HIF-1a inhibition counter-screen for HIF-2a hits | shares compounds with HIF-2a inh | MiaPaCa-2 HIF-1a luciferase reporter, desferoxamine, overnight | inhibition, % at 18.8 µM | 1,800 compounds, 72% hits;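 active = mean inhibition of the reporter signal across four replicates at the single tested dose of 50% or more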
Large screens that a line does not name were inactive (follow-up assays come after a bar, where shown); ! = not confirmed by another sample. A selection: hits, their analogues and other compounds. The true share with any hit is near 2.8%.

O=c1nc(N2CCCC2)nc(N2CCCC2)[nH]1	none
CCOc1cc(C(=O)N2CCC(CC3CC(c4ccc(Cl)cc4)=NO3)(C(=O)NCC3CCCCC3)CC2)cc(OCC)c1OCC (stereo not drawn)	none
CCSC1(SCC)N=C(N)C2(C#N)C(c3ccc(F)cc3)C12C#N (stereo not drawn)	Peg3 promoter 107, HIF-2a inh 49, MITF TRPM1 inh 82 | HIF-2a inh conf 59 | HIF-1a cs 93
O=S(=O)(NC1CCSc2ccccc21)c1ccc(Cl)nc1 (stereo not drawn)	none
Cn1ccsc1=NC(=O)c1ccc(Cl)c([N+](=O)[O-])c1	none
C#CCOCCOCCOCCNc1nc(N2CCN(C(=O)CCCCCCCCCCNC(=O)Cn3cc(C[C@@H](C)O)nn3)CC2)nc(N2CCN(C(=O)CCCCCCCCCCNC(=O)Cn3cc(C[C@@H](C)O)nn3)CC2)n1	none
CC(=O)NS(=O)(=O)c1ccc(NC(=O)[C@@H]2CCCN2S(=O)(=O)c2ccc(Cl)cc2)cc1	none
CN(C1CCCCC1)S(=O)(=O)c1ccc(S(=O)(=O)N(CC(=O)Nc2ccccc2)C2CC2)cc1	none
Cc1ccc(Cl)cc1N1CCN(S(=O)(=O)c2ccc3c(c2)CC(=O)N3C)CC1	none
CCc1nc2c(OCc3ccc(Cl)cc3)cccn2c1N(C)C(=O)c1ccco1	none (no result: MITF TRPM1 inh)
Cc1nc(SCC(=O)N(CC(C)C)C2CCS(=O)(=O)C2)c(C#N)c(C)c1C (stereo not drawn)	none
CC(C)CC(N)c1csc(NC(=O)c2cc(C(C)(C)C)nn2Cc2ccccc2)n1 (stereo not drawn)	Peg3 promoter 111, HIF-2a inh 92, Shn3 3UTR inh 97 (no result: MITF TRPM1 inh) | HIF-2a inh conf inactive | HIF-1a cs 107
Cc1c(CCC(=O)N2CCC[C@H]2C(=O)O)c(=O)oc2cc3oc4c(c3cc12)CCCC4	HIF-2a inh 65 | HIF-2a inh conf 79 | HIF-1a cs inactive
CCC(=O)OCCNc1cc(Sc2nc3ccccc3[nH]2)c2nonc2c1[N+](=O)[O-]	Peg3 promoter 92, HIF-2a inh 86, Shn3 3UTR inh 96, MITF TRPM1 inh 72, KKLEB tox -95, CF NFkB inh 82 | HIF-2a inh conf 84 | HIF-1a cs 84
CN(C)S(=O)(=O)c1ccc(C(=O)Nc2ccn(C)n2)cc1	none
CCOC(=O)c1c2c(n(C)c1C)C(=O)C(=O)c1ccc(Br)cc1-2	Peg3 promoter 101, Shn3 3UTR inh 94, MITF TRPM1 inh 87, KKLEB tox -78, CF NFkB inh 97 | Mdm2-MdmX confirm 97
Cc1nc(SCCC(=O)O)c2cc(-c3ccccc3)sc2n1	HIF-2a inh 85 | HIF-2a inh conf 91 | HIF-1a cs inactive
CCC(=O)c1ccc(SC(=O)N(C)C)cc1O	none
CC[C@@]1(O)C(=O)OCc2c1cc1n(c2=O)Cc2cc3c(N)cccc3nc2-1	Peg3 promoter 72, MITF TRPM1 inh 80, CF NFkB inh 76 | Mdm2-MdmX confirm 100
O=C1c2ccccc2CN1Cc1ccccc1	none
COc1ccccc1NC(=S)N=Nc1c(O)[nH]c2ccc(Br)cc12	Peg3 promoter 92 | Mdm2-MdmX confirm 84
Cc1ccccc1NC(=O)/C=C/c1ccc([N+](=O)[O-])s1	Peg3 promoter 107, HIF-2a inh 86, Shn3 3UTR inh 93, MITF TRPM1 inh 92, KKLEB tox -59, CF NFkB inh 66 | HIF-2a inh conf 68 | HIF-1a cs 104
Cc1ccc(C2C(C#N)=C(N)N(c3ncn[nH]3)C3=C2C(=O)CC(C)(C)C3)cc1 (stereo not drawn)	HIF-2a inh 44 | HIF-2a inh conf inactive | HIF-1a cs inactive
O=C(Nc1ccc(N2CCOCC2)cc1)c1cnccn1	Peg3 promoter 59, HIF-2a inh 53 | HIF-2a inh conf 71 | HIF-1a cs inactive
C=CS(=O)(=O)N(Cc1ccccc1Br)[C@H](CO)Cc1ccccc1	Peg3 promoter 84, HIF-2a inh 44 | HIF-2a inh conf inactive | HIF-1a cs 70
CC1(C)CC[C@]2(C(=O)O)CC[C@]3(C)C(=CC[C@@H]4[C@@]5(C)CC[C@H](O[C@@H]6O[C@H](C(=O)O)[C@@H](O)[C@H](O[C@@H]7OC[C@H](O)[C@H](O)[C@H]7O)[C@H]6O)C(C)(C)[C@@H]5CC[C@]43C)[C@@H]2C1	Peg3 promoter 59, HIF-2a inh 55, KKLEB tox -95, CF NFkB inh 88 | HIF-2a inh conf 94 | HIF-1a cs 52
O=C(N/N=C/C=C/c1ccc2c(c1)OCO2)C(O)c1ccccc1 (stereo not drawn)	none
Cc1cccc(OC(C)C(=O)Nc2ccc3c(c2)OCCO3)c1 (stereo not drawn)	none
COc1ccc(/C=C2\CCc3ccccc3C2=O)cc1OC	none
Cc1ccc(NC(=O)c2nc[nH]c2C(=O)N2CCN(C(=O)OC(C)(C)C)CC2)cc1	none
CSc1ncc(Cl)c(C(=O)Nc2cccc3ccccc23)n1	none
COc1ccc(-c2ccc(=O)n(CC(=O)NCC3COCCO3)n2)cc1 (stereo not drawn)	none
Cc1cccc([C@@H]2[C@@H]3C(=O)N(Cc4ccccc4)C(=O)[C@@H]3[C@]3(Cc4ccc(Cl)cc4)C(=O)N(c4ccc(Br)cc4)C(=O)N23)c1	none | Mdm2-MdmX confirm 102
CCCCn1c(=O)[nH]c(=O)c2c1nc(Cn1ncc(Cl)c(Cl)c1=O)n2CCC	Peg3 promoter 104, HIF-2a inh 96, Shn3 3UTR inh 98, MITF TRPM1 inh 92, KKLEB tox -81, CF NFkB inh 103 | Mdm2-MdmX confirm 103 | HIF-2a inh conf 71 | HIF-1a cs 97
COc1cc(N2C(=O)C=CC2=O)c(OC)cc1Cl	Peg3 promoter 106, HIF-2a inh 41 (no result: Shn3 3UTR inh) | HIF-2a inh conf 80 | HIF-1a cs inactive
Cc1ccc(C(=O)CC(=O)c2ccccc2)cc1	none
Cc1cc2[nH]c3c4ccccc4nc(C)c3c2cc1C	Peg3 promoter 106, HIF-2a inh 92, MITF TRPM1 inh 86, KKLEB tox -68 | HIF-2a inh conf inactive | HIF-1a cs 105
Nc1nc(N)c2c(ccc3c2ccn3Cc2cccc([N+](=O)[O-])c2)n1	Peg3 promoter 100, HIF-2a inh 89 (no result: MITF TRPM1 inh) | HIF-2a inh conf inactive | HIF-1a cs 105
CCN(CC)CCN1C(=O)C(O)=C(C(=O)c2cc3cccc(OC)c3o2)C1c1ccc(F)cc1 (stereo not drawn)	none
C=CCC(Nc1ccccc1)C12C=CC(O1)C(C(=O)OC)=C2C(=O)OC (stereo not drawn)	Peg3 promoter 92, HIF-2a inh 92, MITF TRPM1 inh 80 | HIF-2a inh conf 94 | HIF-1a cs 98
CCOC(=O)c1ccc(NC(=S)NCCc2ccc(F)cc2)cc1	none
COc1cc(/C=C/C(=O)c2ccc(NS(=O)(=O)c3ccc(C)cc3)cc2)cc(OC)c1O	Peg3 promoter 65, HIF-2a inh 54, MITF TRPM1 inh 67 | HIF-2a inh conf 64 | HIF-1a cs 104
C[C@@H]1C2CC(C/C2=N\NC(=O)c2ccncc2)C1(C)C (stereo partly drawn)	none
O=C1NC2c3c(I)sc(I)c3C(=O)C2O1 (stereo not drawn)	Peg3 promoter 106, HIF-2a inh 53 | HIF-2a inh conf inactive | HIF-1a cs inactive
Cc1c(CCC(=O)N[C@@H](CC(C)C)C(=O)O)c(=O)oc2cc3oc4c(c3cc12)CCCC4	HIF-2a inh 65 (no result: MITF TRPM1 inh) | HIF-2a inh conf 75 | HIF-1a cs inactive
